The AC50 is the concentration giving half of the maximal activity seen.

Structures are written as SMILES. Results filed as inconclusive are left out. Some structures have more than one record in an assay (separate samples or runs), and their calls can disagree. The source made the active and inactive calls. The calls were made as follows, unless noted: active = hit-call score of the fitted dose curve at least 0.9, where 1 is the maximum; inconclusive = response in the unintended direction; inactive = score below 0.9.

Experiment [1] in a line: Tanguay_ZF_120hpf_ActivityScore_legacy: (Legacy) Oregon State University Tanguay Lab 120 Hour Post-fertilization zebrafish Assay Score for Activity (AID 2283742).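 As to AC50: dechorionated Tropical 5D wild-type zebrafish embryos held singly per well; static exposure from 6 hpf until 120 hpf at 28 °C.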 In outline:
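In this whole-embryo screen, dechorionated zebrafish were exposed from 6 hpf until 120 hpf at 28C under a 0.64% DMSO vehicle. Developmental malformations and death were recorded by brightfield microscopy as binary endpoints.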

In experiment [2] the test system is zebrafish Androgen Receptor (AR), gene 100005148. Put plainly: ATG_zfAR_XSP1: Attagene TRANS-FACTORIAL Multi-Species (XSP1) HepG2 Assay for zebrafish Androgen Receptor (AR) (AID 2283771). In outline: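 Gain-of-signal versus DMSO was measured as reporter transcripts quantified by RT-PCR, fluorescent labelling and capillary electrophoresis after 24 h chemical exposure. The cells were HepG2 expressing a chimeric zebrafish AR-GAL4, co-stimulated with 3 nM 6-alpha-fluorotestosterone.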

The target in experiment [3] is zebrafish Estrogen Receptor (ESR1), esr1 (gene 259252) (UniProt P57717). Nature of the experiment: ATG_zfER1_XSP1: Attagene TRANS-FACTORIAL Multi-Species (XSP1) HepG2 Assay for zebrafish Estrogen Receptor (ESR1) (AID 2283772). In a few lines: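 Reporter mRNA induction, gauged via RT-PCR/capillary electrophoresis fluorescence relative to DMSO controls, in HepG2 cells transiently carrying GAL4-UAS reporter units; 24 h dosing.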

Experiment [4] is described as follows: CEETOX_H295R_MTT_cell_viability: Viability Assessment in the CeeTox HT-H295R MTT Assay (AID 2283718; active = hit-call score of the fitted dose curve at least 0.9, where 1 is the maximum; inactive = score below 0.9). In outline:
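H295R cells prestimulated 48 h with 10 uM forskolin, then exposed 48 h to test chemical (0.1% DMSO final). Viability by MTT (0.5 mg/ml, 4 h, 37 C), absorbance 570/650 nm; percent change versus DMSO, bidirectional fit.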

Experiment [5] concerns the target Luciferin 4-monooxygenase (Photinus pyralis) (UniProt P08659). Nature of the experiment: CCTE_Simmons_QuantiLum_inhib_2: CCTE's Firefly Luciferase Inhibition Assay, Simmons Lab (AID 2283767). In a few lines: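 First, 5 ng purified luciferase in phosphate buffer with BSA is dispensed per well. Next, test chemicals (5 nM to 87.5 uM final, 0.5% DMSO) are added and incubated 30 min at 37C in darkness. Finally, luciferin reagent is injected and luminescence read kinetically.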

Experiment [6] relates to chicken Androgen Receptor (AR), gene 422165. Nature of the experiment: ATG_chAR_XSP1: Attagene TRANS-FACTORIAL Multi-Species (XSP1) HepG2 Assay for chicken Androgen Receptor (AR) (AID 2283768). In a few lines:
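Reporter mRNA read by RT-PCR with fluorescent labelling and capillary electrophoresis 24 h after chemical dosing of transiently transfected HepG2 cells. Chicken AR-Gal4 chimera, partially stimulated with 3 nM 6-alpha-fluorotestosterone; activity fitted upward relative to DMSO.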

In experiment [7] the test system is Thyroperoxidase (TPO), gene 445522. Put plainly: CCTE_Simmons_GUA_TPO: CCTE's Guaiacol Assay for Thyroperoxidase (TPO) Inhibition, Simmons Lab (AID 2283750). In outline: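 Porcine thyroid microsomes (25 ug) in 200mM potassium phosphate, preincubated 30 s at 37C with compound (8 concentrations, 5 nM–87.5 uM) and 35mM guaiacol; 1mM H2O2 starts reaction. Absorbance change at 450nm over first 80 s; loss of signal versus DMSO, three replicates.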

Chain of zebrafish Estrogen Receptor (ESR1), esr1 (gene 259252) (P57717 whole entry, looked up, the tested form may be a part): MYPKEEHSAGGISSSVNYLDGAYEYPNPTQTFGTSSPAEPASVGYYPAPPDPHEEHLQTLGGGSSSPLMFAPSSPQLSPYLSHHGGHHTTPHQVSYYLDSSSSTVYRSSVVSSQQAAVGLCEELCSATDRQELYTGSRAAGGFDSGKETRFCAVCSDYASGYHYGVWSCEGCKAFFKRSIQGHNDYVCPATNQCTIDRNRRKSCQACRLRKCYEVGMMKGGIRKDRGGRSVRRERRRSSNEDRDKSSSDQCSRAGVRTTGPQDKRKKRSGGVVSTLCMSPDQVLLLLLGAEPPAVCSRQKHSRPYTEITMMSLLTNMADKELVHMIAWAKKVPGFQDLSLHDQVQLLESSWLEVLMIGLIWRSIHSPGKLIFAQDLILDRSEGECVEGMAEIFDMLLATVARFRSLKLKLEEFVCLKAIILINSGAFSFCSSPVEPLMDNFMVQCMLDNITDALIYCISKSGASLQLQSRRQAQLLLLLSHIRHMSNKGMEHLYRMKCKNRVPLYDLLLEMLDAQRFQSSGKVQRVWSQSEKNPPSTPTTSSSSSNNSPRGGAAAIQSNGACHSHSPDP
Chain of Luciferin 4-monooxygenase (Photinus pyralis) (P08659 whole entry, looked up): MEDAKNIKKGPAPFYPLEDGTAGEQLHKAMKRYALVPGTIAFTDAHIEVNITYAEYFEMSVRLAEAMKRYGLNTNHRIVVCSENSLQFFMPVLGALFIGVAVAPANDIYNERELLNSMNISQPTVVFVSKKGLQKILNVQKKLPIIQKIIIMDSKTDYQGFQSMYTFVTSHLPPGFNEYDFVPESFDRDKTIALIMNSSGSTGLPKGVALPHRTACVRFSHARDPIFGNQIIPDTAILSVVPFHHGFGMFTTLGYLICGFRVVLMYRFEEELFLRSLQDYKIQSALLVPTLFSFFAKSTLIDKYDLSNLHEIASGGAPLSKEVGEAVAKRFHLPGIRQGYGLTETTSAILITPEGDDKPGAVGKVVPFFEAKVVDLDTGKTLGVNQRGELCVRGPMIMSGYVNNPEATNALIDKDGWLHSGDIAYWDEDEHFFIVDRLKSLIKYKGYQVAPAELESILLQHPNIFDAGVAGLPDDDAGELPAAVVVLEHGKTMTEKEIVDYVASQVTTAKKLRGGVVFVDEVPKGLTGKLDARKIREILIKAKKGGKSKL

For the molecule `ClC(Cl)=C(c1ccc(Cl)cc1)c1ccc(Cl)cc1`, the result in experiment [1], in experiment [2] and in experiment [3] was inactive.

Regarding `N#Cc1ccc(N(CC(N)=O)CC(F)(F)F)cc1C(F)(F)F`, the outcome in experiment [4] and in experiment [1] was inactive.

For the molecule `Cc1cccc(C)c1N`, the molecule was called inactive in experiment [4] and in experiment [1].

`O=C(NC(=O)c1cc(F)c(F)cc1Cl)Nc1cc(F)ccc1N1CCC(C(=O)O)CC1`: the result in experiment [1] was inactive.

As to `CCOP(=S)(OCC)SCSC(C)(C)C`, the outcome in experiment [4] and in experiment [1] was inactive.

Regarding `Cc1ccc(O)c(C)c1`, the outcome in experiment [4], in experiment [1] and in experiment [5] was inactive.

Turning to `ClC1=C(Cl)[C@]2(Cl)[C@@H]3[C@@H](Cl)[C@H]4O[C@H]4[C@@H]3C1(Cl)C2(Cl)Cl`, the result in experiment [1] was inactive.

Regarding `CC(c1ccc(O)cc1)(c1ccc(O)cc1)c1ccc(O)cc1`, the result in experiment [1] and in experiment [5] was inactive.

Consider `O=C(N[C@H]1CN2CCC1CC2)c1cc2ccoc2cn1`, for which the molecule was called inactive in experiment [1].

On to `CC(C)(O)C(=O)Nc1ccc([N+](=O)[O-])c(C(F)(F)F)c1`, for which the AC50 in experiment [1] is 20.3 µM (active).

With `Cc1cccc([N+](=O)[O-])c1`, the outcome in experiment [1] was inactive.

As to `Clc1ccc(Cl)cc1`, the molecule was classed as inactive in experiment [1].

`C[C@]12CCC(=O)C=C1CC[C@@H]1[C@@H]2CC[C@]2(C)C(=O)CC[C@@H]12`: the outcome in experiment [4], in experiment [5], in experiment [6], in experiment [2] and in experiment [3] was inactive. Moreover, the AC50 is 67.7 µM (active) in experiment [1], 0.0535 µM (active) in experiment [6] and 1.14 µM (active) in experiment [3].

With `CCOC(=O)C(O)(c1ccc(Cl)cc1)c1ccc(Cl)cc1`, the call in experiment [1] was inactive.

Take `O=C(O)C(F)(F)C(F)(F)C(F)(F)C(F)(F)C(F)(F)C(F)(F)C(F)(F)C(F)(F)C(F)(F)F`: the outcome in experiment [4], in experiment [1] and in experiment [5] was inactive.

On to `O=C(O)C(F)(F)C(F)(F)C(F)(F)C(F)(F)C(F)(F)C(F)(F)C(F)(F)C(F)(F)F`, for which the result in experiment [1] and in experiment [5] was inactive.

With `Cc1ccccc1O`, in experiment [1], the result was inactive.

For `CN(C)CCO`, the molecule was classed as inactive in experiment [1].

`Oc1c(Cl)c(Cl)c(Cl)c(Cl)c1Cl`: the outcome in experiment [4] and in experiment [5] was inactive. The AC50 in experiment [1] is 1.03 µM (active).

For the molecule `CCC(C)(c1ccc(O)cc1)c1ccc(O)cc1`, the AC50 in experiment [1] was 49.3 µM (active); in experiment [7] it was 189 µM (active). Also, the outcome in experiment [5] was inactive.

In the case of `COc1ccc(O)c(C(C)(C)C)c1`, the molecule was called inactive in experiment [1] and in experiment [5].

For `O=S(=O)(O)C(F)(F)C(F)(F)C(F)(F)C(F)(F)C(F)(F)C(F)(F)F`, the AC50 in experiment [1] is 36.6 µM (active).

Regarding `CCCN(CCC)N=O`, the outcome in experiment [1] was inactive.
